Measurements: the supplement of paper PMC12669032

Key:
Experiment in all cases: growth AUC relative to DMSO control (median of replicates) (fraction); higher = more growth (less inhibition), active = hit call of the paper
Details in all cases: 20 µM; 24 h;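 active = AUC reduced over 20% with Padj below 0.05 in at least 2 of 3 replicates; inactive = otherwise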
Akkermansia muciniphila = system: Akkermansia muciniphila
How it was run: (§1)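 Gut bacteria were grown singly in mGAM at 37 °C without oxygen, from OD600 0.05, alongside 20 µM compound in 1% DMSO, and OD600 was read each hour for 24 h. Area under the growth curve was normalised to the median of solvent-only wells per plate, or to row and column medians on the industrial chemical plate. The minimum OD was set to 0 beforehand, and the reported value is the median of three biological replicates grown on separate days.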

Bacteroides caccae = system: Bacteroides caccae
How it was run: as §1

Bacteroides clarus = system: Bacteroides clarus
How it was run: as §1

Bacteroides dorei = system: Bacteroides dorei
How it was run: as §1

Bacteroides stercoris = system: Bacteroides stercoris
How it was run: as §1

[1] = system: Bacteroides thetaiotaomicron
How it was run: as §1

Bacteroides uniformis = system: Bacteroides uniformis
How it was run: as §1

[2] = system: Bifidobacterium longum subsp. longum
How it was run: as §1

Clostridium difficile = system: Clostridium difficile
How it was run: as §1

Collinsella aerofaciens = system: Collinsella aerofaciens
How it was run: as §1

Coprococcus comes = system: Coprococcus comes
How it was run: as §1

Escherichia coli ED1a = system: Escherichia coli ED1a
How it was run: as §1

Escherichia coli IAI1 = system: Escherichia coli IAI1
How it was run: as §1

Eubacterium rectale = system: Eubacterium rectale
How it was run: as §1

[3] = system: Fusobacterium nucleatum subsp. animalis
How it was run: as §1

Lactobacillus gasseri = system: Lactobacillus gasseri
How it was run: as §1

Lactobacillus paracasei = system: Lactobacillus paracasei
How it was run: as §1

Odoribacter splanchnicus = system: Odoribacter splanchnicus
How it was run: as §1

[4] = system: Parabacteroides distasonis
How it was run: as §1

Parabacteroides merdae = system: Parabacteroides merdae
How it was run: as §1

Measured: growth AUC

COC(=O)C(C)Oc1cc(Cl)c(Cl)cc1Cl (stereo not given)
inactive: Akkermansia muciniphila 0.978 | Bacteroides caccae 0.982 | Bacteroides clarus 1 | Bacteroides dorei 1.04 | Bacteroides stercoris 1.22 | [1] 0.982 | Bacteroides uniformis 0.978 | [2] 1.03 | Clostridium difficile 1.03 | Collinsella aerofaciens 0.982 | Coprococcus comes 1 | Escherichia coli ED1a 0.985 | Escherichia coli IAI1 1.05 | Eubacterium rectale 0.975 | [3] 1.03 | Lactobacillus gasseri 1.12 | Lactobacillus paracasei 0.883 | Odoribacter splanchnicus 0.927 | [4] 0.994 | Parabacteroides merdae 0.974

CCc1cccc(C)c1NC(=O)CS(=O)(=O)[O-].[Na+]
inactive: Akkermansia muciniphila 0.926 | Bacteroides caccae 1.03 | Bacteroides clarus 0.962 | Bacteroides dorei 1.03 | Bacteroides stercoris 0.937 | [1] 1.01 | Bacteroides uniformis 0.991 | [2] 0.975 | Clostridium difficile 1.06 | Collinsella aerofaciens 1.11 | Coprococcus comes 0.996 | Escherichia coli ED1a 0.954 | Escherichia coli IAI1 0.983 | Eubacterium rectale 0.974 | [3] 0.945 | Lactobacillus gasseri 1.04 | Lactobacillus paracasei 0.949 | Odoribacter splanchnicus 1.01 | [4] 1.02 | Parabacteroides merdae 0.989

Cc1ccc(Cl)cc1
inactive: Akkermansia muciniphila 0.981 | Bacteroides caccae 0.982 | Bacteroides clarus 1.03 | Bacteroides dorei 1.04 | Bacteroides stercoris 0.936 | [1] 1.01 | Bacteroides uniformis 1.01 | [2] 0.993 | Clostridium difficile 1.04 | Collinsella aerofaciens 1 | Coprococcus comes 1 | Escherichia coli ED1a 1.01 | Escherichia coli IAI1 1.05 | Eubacterium rectale 0.962 | [3] 1.1 | Lactobacillus gasseri 1.06 | Lactobacillus paracasei 0.997 | Odoribacter splanchnicus 0.964 | [4] 0.984 | Parabacteroides merdae 0.99

c1ccc2c(c1)-c1cccc3c1c-2cc1ccccc13
inactive: Akkermansia muciniphila 0.981 | Bacteroides caccae 1.05 | Bacteroides clarus 1.03 | Bacteroides dorei 1.04 | Bacteroides stercoris 1.08 | [1] 1.02 | Bacteroides uniformis 1.03 | [2] 1.06 | Clostridium difficile 1.02 | Collinsella aerofaciens 1.01 | Coprococcus comes 1.01 | Escherichia coli ED1a 0.985 | Escherichia coli IAI1 1.01 | Eubacterium rectale 1.03 | [3] 1.08 | Lactobacillus gasseri 1.02 | Lactobacillus paracasei 0.998 | Odoribacter splanchnicus 1.07 | [4] 1.31 | Parabacteroides merdae 1.05

N#Cc1cc(Cl)c(O)c(Cl)c1
inactive: Akkermansia muciniphila 1.12 | Bacteroides caccae 1 | Bacteroides clarus 1 | Bacteroides dorei 0.982 | Bacteroides stercoris 0.935 | [1] 0.994 | Bacteroides uniformis 0.947 | [2] 1.03 | Clostridium difficile 0.997 | Collinsella aerofaciens 1 | Coprococcus comes 1.02 | Escherichia coli ED1a 0.926 | Escherichia coli IAI1 0.9 | Eubacterium rectale 0.972 | [3] 1.03 | Lactobacillus gasseri 1.17 | Lactobacillus paracasei 1.03 | Odoribacter splanchnicus 0.998 | [4] 0.956 | Parabacteroides merdae 0.93

CCc1cccc(C)c1N(C(=O)C(=O)O)C(C)COC (stereo not given)
inactive: Akkermansia muciniphila 0.949 | Bacteroides caccae 1.03 | Bacteroides clarus 0.97 | Bacteroides dorei 1.02 | Bacteroides stercoris 1.1 | [1] 1.03 | Bacteroides uniformis 1.03 | [2] 1.03 | Clostridium difficile 1.03 | Collinsella aerofaciens 1.04 | Coprococcus comes 1.02 | Escherichia coli ED1a 0.992 | Escherichia coli IAI1 0.987 | Eubacterium rectale 0.979 | [3] 1.01 | Lactobacillus gasseri 0.977 | Lactobacillus paracasei 0.852 | Odoribacter splanchnicus 1.04 | [4] 1.02 | Parabacteroides merdae 1.01

CCc1cccc(C)c1NC(C)C(=O)O (racemic)
inactive: Akkermansia muciniphila 1.21 | Bacteroides caccae 1.01 | Bacteroides clarus 0.98 | Bacteroides dorei 0.931 | Bacteroides stercoris 0.965 | [1] 1.03 | Bacteroides uniformis 0.996 | [2] 1.04 | Clostridium difficile 1.03 | Collinsella aerofaciens 0.985 | Coprococcus comes 1.04 | Escherichia coli ED1a 0.986 | Escherichia coli IAI1 0.977 | Eubacterium rectale 1.19 | [3] 1.04 | Lactobacillus gasseri 0.97 | Lactobacillus paracasei 0.968 | Odoribacter splanchnicus 0.999 | [4] 0.978 | Parabacteroides merdae 1

COc1cc(Cl)ccc1Oc1ccc(Cl)cc1Cl
inactive: Akkermansia muciniphila 1.03 | Bacteroides caccae 0.902 | Bacteroides clarus 0.933 | Bacteroides dorei 0.948 | Bacteroides stercoris 0.93 | [1] 0.984 | Bacteroides uniformis 0.98 | [2] 0.872 | Clostridium difficile 1.01 | Collinsella aerofaciens 1.01 | Coprococcus comes 0.938 | Escherichia coli ED1a 0.996 | Escherichia coli IAI1 1 | Eubacterium rectale 0.99 | [3] 0.851 | Lactobacillus gasseri 1 | Lactobacillus paracasei 1.16 | Odoribacter splanchnicus 0.947 | [4] 0.988 | Parabacteroides merdae 0.929
